# This is one part of a sample in which the strongest signals are shown more often than they occur.
# Assays:
# Test in all cases: glycan array binding signal (z-score within array); higher = stronger binding
# Conditions in all cases: glycan notation: IUPAC condensed, linker removed
# [1] = biological target: Gal(b1-4)GlcNAc(b1-3)Gal(b1-4)GlcNAc(b1-2)[Gal(b1-4)GlcNAc(b1-3)Gal(b1-4)GlcNAc(b1-6)]Man(a1-6)[Gal(b1-4)GlcNAc(b1-3)Gal(b1-4)GlcNAc(b1-2)Man(a1-3)]Man(b1-4)GlcNAc(b1-4)GlcNAc
# Procedure, shortened: (§1)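 The binding signal is a Z-score computed within each array. Data were drawn from 3228 arrays in the Consortium for Functional Glycomics database, restricted to those with a known protein sequence. Scores were averaged over arrays of the same protein sequence at different concentrations or buffers, and over linkers, and negative values can be taken as non-binding.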
# [2] = biological target: Gal(b1-4)GlcNAc(b1-3)Gal(b1-4)GlcNAc(b1-3)Gal(b1-4)GlcNAc(b1-2)Man(a1-3)[Gal(b1-4)GlcNAc(b1-3)Gal(b1-4)GlcNAc(b1-3)Gal(b1-4)GlcNAc(b1-2)Man(a1-6)]Man(b1-4)GlcNAc(b1-4)[Fuc(a1-6)]GlcNAc
# Procedure, shortened: as §1
# [3] = biological target: Gal(b1-4)GlcNAc(b1-3)Gal(b1-4)GlcNAc(b1-3)Gal(b1-4)GlcNAc(b1-3)Gal(b1-4)GlcNAc(b1-2)Man(a1-3)[Gal(b1-4)GlcNAc(b1-3)Gal(b1-4)GlcNAc(b1-3)Gal(b1-4)GlcNAc(b1-3)Gal(b1-4)GlcNAc(b1-2)Man(a1-6)]Man(b1-4)GlcNAc(b1-4)[Fuc(a1-6)]GlcNAc
# Procedure, shortened: as §1
# [4] = biological target: Gal(b1-4)GlcNAc(b1-3)Gal(b1-4)GlcNAc(b1-3)Gal(b1-4)GlcNAc(b1-3)Gal(b1-4)GlcNAc(b1-3)Gal(b1-4)GlcNAc(b1-2)[Gal(b1-4)GlcNAc(b1-3)Gal(b1-4)GlcNAc(b1-3)Gal(b1-4)GlcNAc(b1-3)Gal(b1-4)GlcNAc(b1-3)Gal(b1-4)GlcNAc(b1-6)]Man(a1-6)[Gal(b1-4)GlcNAc(b1-3)Gal(b1-4)GlcNAc(b1-3)Gal(b1-4)GlcNAc(b1-3)Gal(b1-4)GlcNAc(b1-3)Gal(b1-4)GlcNAc(b1-2)Man(a1-3)]Man(b1-4)GlcNAc(b1-4)[Fuc(a1-6)]GlcNAc
# Procedure, shortened: as §1
# [5] = biological target: Gal(b1-4)GlcNAc(b1-3)Gal(b1-4)GlcNAc(b1-6)[Gal(b1-3)]GalNAc
# Procedure, shortened: as §1
# GalNAc(b1-4)Gal(b1-4)Glc = biological target: GalNAc(b1-4)Gal(b1-4)Glc
# Procedure, shortened: as §1
# GalNAc(b1-4)GlcNAc = biological target: GalNAc(b1-4)GlcNAc
# Procedure, shortened: as §1
# [6] = biological target: GalNAc(b1-4)GlcNAc(b1-2)Man(a1-3)[GalNAc(b1-4)GlcNAc(b1-2)Man(a1-6)]Man(b1-4)GlcNAc(b1-4)GlcNAc
# Procedure, shortened: as §1
# [7] = biological target: GalNAc3S(b1-4)[Fuc(a1-3)]GlcNAc
# Procedure, shortened: as §1
# GalNAc6S(b1-4)GlcNAc = biological target: GalNAc6S(b1-4)GlcNAc
# Procedure, shortened: as §1
# [8] = biological target: GlcA3S(b1-3)Gal(b1-4)GlcNAc(b1-2)Man
# Procedure, shortened: as §1
# [9] = biological target: GlcNAc(a1-4)Gal(b1-4)GlcNAc(b1-3)Gal(b1-4)Glc
# Procedure, shortened: as §1
# [10] = biological target: GlcNAc(b1-2)[GlcNAc(b1-4)]Man(a1-3)[GlcNAc(b1-2)Man(a1-6)]Man(b1-4)GlcNAc(b1-4)GlcNAc
# Procedure, shortened: as §1
# [11] = biological target: GlcNAc(b1-3)Gal(b1-4)GlcNAc(b1-2)Man(a1-3)[GlcNAc(b1-3)Gal(b1-4)GlcNAc(b1-2)Man(a1-6)]Man(b1-4)GlcNAc(b1-4)[Fuc(a1-6)]GlcNAc
# Procedure, shortened: as §1
# GlcNAc(b1-3)GalNAc = biological target: GlcNAc(b1-3)GalNAc
# Procedure, shortened: as §1
# GlcNAc(b1-3)Man = biological target: GlcNAc(b1-3)Man
# Procedure, shortened: as §1
# [12] = biological target: GlcNAc(b1-4)Gal(b1-4)GlcNAc
# Procedure, shortened: as §1
# Man(a1-6)Man = biological target: Man(a1-6)Man
# Procedure, shortened: as §1
# [13] = biological target: Neu5Ac(a2-3)Gal(b1-3)GalNAc
# Procedure, shortened: as §1
# [14] = biological target: Neu5Ac(a2-3)Gal(b1-3)GlcNAc(b1-2)Man(a1-3)[Neu5Ac(a2-3)Gal(b1-3)GlcNAc(b1-2)Man(a1-6)]Man(b1-4)GlcNAc(b1-4)GlcNAc
# Procedure, shortened: as §1
# [15] = biological target: Neu5Ac(a2-3)Gal(b1-3)GlcNAc(b1-3)GalNAc
# Procedure, shortened: as §1
# [16] = biological target: Neu5Ac(a2-3)Gal(b1-3)[Fuc(a1-4)]GlcNAc(b1-3)Gal(b1-3)[Fuc(a1-4)]GlcNAc
# Procedure, shortened: as §1
# [17] = biological target: Neu5Ac(a2-3)Gal(b1-3)[Neu5Ac(a2-6)]GlcNAc(b1-3)[Fuc(a1-3)[Gal(b1-4)]GlcNAc(b1-6)]Gal(b1-4)Glc
# Procedure, shortened: as §1
# Neu5Ac(a2-3)Gal(b1-4)Glc = biological target: Neu5Ac(a2-3)Gal(b1-4)Glc
# Procedure, shortened: as §1
# [18] = biological target: Neu5Ac(a2-3)Gal(b1-4)GlcNAc(b1-3)Gal(b1-4)GlcNAc(b1-3)Gal(b1-4)GlcNAc
# Procedure, shortened: as §1
# [19] = biological target: Neu5Ac(a2-6)Gal(b1-3)GlcNAc(b1-3)[Gal(b1-4)GlcNAc(b1-6)]Gal(b1-4)Glc
# Procedure, shortened: as §1
# [20] = biological target: Neu5Ac(a2-8)Neu5Ac(a2-3)Gal(b1-4)GlcNAc
# Procedure, shortened: as §1
# [21] = biological target: Neu5Ac(a2-8)Neu5Ac(a2-8)Neu5Ac
# Procedure, shortened: as §1
# [22] = biological target: Neu5Gc(a2-3)Gal(b1-4)GlcNAc
# Procedure, shortened: as §1
# [23] = biological target: Neu5Gc(a2-6)Gal(b1-4)GlcNAc
# Procedure, shortened: as §1
binder,measurement,setting,value
SabA (Helicobacter pylori) (protein) MGSSHHHHHHSSGLVPRGSHMENLYFQGEDNGFFVSAGYQIGEAVQMVKNTGELKNLNEKYEQLSQYLNQVASLKQSIQNANNIELVNSSLNYLKSFTNNNYNSTTQSPIFNAVQAVITSVLGFWSLYAGNYFTFFVGKKVGDSGQPASVQGNPPFKTIIENCSGIENCAMDQTTYDKMKKLAEDLQAAQTNSATKGNNLCALSGCAATDSTSNPPNSTVSNALNLAQQLMDLIANTKTAMMWKNIVISGVSNTSGAITSTNYPTQYAVFNNIKAMIPILQQAVTLSQSNHTLSASLQAQATGSQTNPKFAKDIYTFAQNQKQVISYAQDIFNLFNSIPAEQYKYLEKAYLKIPNAGSTPTNPYRQVVNLNQEVQTIKNNVSYYGNRVDAALSVARDVYNLKSNQAEIVTAYNDAKTLSEEISKLPHNQVNTKDIVTLPYDKNAPAAGQSNYQINPEQQSNLNQALAAMSNNPFKKVGMISSQNNNGA,glycan array binding signal (z-score),[1],2.39
same,glycan array binding signal (z-score),[2],-0.537
same,glycan array binding signal (z-score),[3],0.132
same,glycan array binding signal (z-score),[4],-0.103
same,glycan array binding signal (z-score),[5],-0.494
same,glycan array binding signal (z-score),GalNAc(b1-4)Gal(b1-4)Glc,1.6
same,glycan array binding signal (z-score),GalNAc(b1-4)GlcNAc,0.676
same,glycan array binding signal (z-score),[6],2.98
same,glycan array binding signal (z-score),[7],-0.298
same,glycan array binding signal (z-score),GalNAc6S(b1-4)GlcNAc,0.834
same,glycan array binding signal (z-score),[8],-0.867
same,glycan array binding signal (z-score),[9],-0.716
same,glycan array binding signal (z-score),[10],-0.287
same,glycan array binding signal (z-score),[11],0.826
same,glycan array binding signal (z-score),GlcNAc(b1-3)GalNAc,0.191
same,glycan array binding signal (z-score),GlcNAc(b1-3)Man,1.69
same,glycan array binding signal (z-score),[12],-0.173
same,glycan array binding signal (z-score),Man(a1-6)Man,-0.738
same,glycan array binding signal (z-score),[13],0.965
same,glycan array binding signal (z-score),[14],1.79
same,glycan array binding signal (z-score),[15],-0.131
same,glycan array binding signal (z-score),[16],0.27
same,glycan array binding signal (z-score),[17],-0.626
same,glycan array binding signal (z-score),Neu5Ac(a2-3)Gal(b1-4)Glc,2.88
same,glycan array binding signal (z-score),[18],0.051
same,glycan array binding signal (z-score),[19],-0.762
same,glycan array binding signal (z-score),[20],-0.714
same,glycan array binding signal (z-score),[21],-0.39
same,glycan array binding signal (z-score),[22],-0.614
same,glycan array binding signal (z-score),[23],0.779

# Reference: the supplement of paper PMC8728848
